For one assay, the target named is MTX3. Put plainly: pooled miR-30 sensor sort-seq; sequence = guide strand. The following applies: shRNA.
TAGAAGATTTAGGCACTCCTTG: the sensor-assay potency score (higher = more potent) was -0.542.
On the same count and under the same terms, then TTGGCGAAGATTGTCATCCATC, with -1.1.
The same measure, in the same setting: then TTGCTGAGAGTTCATAATCAGC, with -1.72.
The sequence ATAATCAGCATTATATTTCTGT displayed a sensor-assay potency score (higher = more potent) of 0.674.
Still for that read-out and setting: then TTAATATTTATCTATGTGCTAC, with -0.31; and TTTTGGTTTAGAGTCTTCCTTA, with 0.00174; and TATCACATTGACTTTCAAGGGT, with 0.582.
Same read-out and setting: the result for TAAAGTAATTGTCACTCTCAAC reads -1.48.
On the same count and under the same terms, the result for TAATTGTCACTCTCAACCCAGA reads -0.703; that for TTATCTATCACATTGACTTTCA, -0.0166.
Consider TTTGCCTTCACACACTTGGTGT, for which the sensor-assay potency score (higher = more potent) is -0.519.

The next assay has as its target MUC16. The assay is described as above. The following applies: shRNA.
TTGACATAGAAACTATTGCTTG registered a sensor-assay potency score (higher = more potent) of -0.839.
Same read-out and setting: then TTGGACTTTCTGAACTAGCGTG, with -0.377; and TTGACATAGAGACTGTCCCTGT, with -0.193.
Same read-out and setting: then TAGTTGTCGTTGAAACAGCTGA, with -0.38; and TTGTCTGTGATGTTGAACTTGA, with -0.129; and TTGACATAGAGACTGTTCCTGT, with -0.0675.
TTGACATAGAGACTGTGCCTGT yielded a sensor-assay potency score (higher = more potent) of -0.153.
On the same count and under the same terms, then TTCAGTAGTAGCACTAGTGGGC, with 0.151.
Consider TTTGTCTCTGTTGTTGAGCTGG, for which the sensor-assay potency score (higher = more potent) worked out at 0.192.
Still for that read-out and setting: the result for TTGTCTTTGAAACCAGTTCTGG reads -0.722; that for TTGACATAGAGACTGTTCCGGT, -0.323.

Values taken from the OligoGym collection.
Further: reference of the scale not given here.
